Bioassay records from PubChem BioAssay.
Only some compounds are listed: those with a hit (about 28% of all), similar ones and a draw of the others.
Pyk2 oligo antag: antagonists of human Pyk2 oligomerization; Q14289; Q293 cells, Pyk2 FERM NanoBiT luminescence; active compounds read low; z-score (the deposit names both 25 µM and 10 µM); 0.83% of 99,000 active; AID 1347419;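 active = Z-score of -3 or lower, scaled per plate to the spread of control and sample wells; inactive = z-score above -3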;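 also: negative z-score means lost luminescence so less FERM oligomerization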
CYP2C9 inh: human CYP2C9 inhibition. inhibition, % at 5 µM. CYP2C9 Supersomes, luciferin-H conversion, luminescence. 20% of 96,000 active. AID 777. P11712;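 active = blocking of liver enzyme CYP2C9 beyond about 50% at 5 µM, limit read from the data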
CYP2C19 activ: activators of human cytochrome P450 2C19. activation factor at 5 µM. 96,000 tested, under 10 active. P33261. AID 1025. recombinant CYP2C19, luciferin-H EGE luminescence; active compounds read high; 0 = fully inhibited enzyme, 1 = untreated enzyme;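 active = activation factor of at least 2 at 5 µM in the primary screen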;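 also: 0 = wells with 2.5 mM tranylcypromine and 1 = vehicle-only wells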
CYP2C9 act: increases human cytochrome P450 2C9 activity | recombinant CYP2C9, luciferin-H conversion, luminescence; active compounds read high; factor 1 = untreated enzyme, 0 = blocked | 1.4% of 96,000 active | activation factor at 5 µM | P11712;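 active = activation factor of 2 or more for CYP2C9 at a 5 µM dose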;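 also: 0 = sulfaphenazole-blocked wells and 1 = vehicle-only wells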
CYP2C19 inh: human CYP2C19 inhibition. P33261. CYP2C19 Supersomes, luciferin-H EGE luminescence, 30 min. inhibition, % at 5 µM. 21% of 96,000 active. AID 778;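 active = CYP2C19 inhibition above a set limit at 5 µM in the primary screen, cut at about 50% in these data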;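 also: plate controls were negative control wells for no effect and 2.5 mM tranylcypromine positive control for full effect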
An asterisk follows results filed as active; . = no result shown.

SMILES	Pyk2 oligo antag	CYP2C9 inh	CYP2C19 activ	CYP2C9 act	CYP2C19 inh
Cc1nc(NC(C)c2ccccc2)c2c3c(sc2n1)CCC3 (stereo not drawn)	0.87	55.9*	0.2	0.4	83.8*
Cc1ccc(CSc2nnc(CS(=O)Cc3ccc(Cl)cc3Cl)n2C)cc1 (stereo not drawn)	-1.4	54.4*	1.1	0.5	-10.5
CC(CNC(=O)C1CCCCC1C(=O)O)c1ccccc1 (stereo not drawn)	0.13	8.5	1.1	0.9	-6.7
CC(=O)Nc1ccc(NC(=O)CSc2nc3ccccc3o2)cc1	2.85	.	.	.	.
Cc1ccc(O)c(CNc2ccccn2)c1	0.29	33.2	0.3	0.7	67.0*
Cc1ccc(C(=O)Nc2ccncc2)o1	0.22	38.4	0.3	0.6	73.2*
Cc1nc(SCC(=O)NC(C)(C#N)C2CC2)c2c(-c3cccs3)csc2n1 (stereo not drawn)	-1.92	.	.	.	.
O=C(Nc1ccccc1SCC1CSc2nc3ccccc3c(=O)n21)c1cccc(Cl)c1 (stereo not drawn)	-0.99	11.2	0.7	0.9	34.0
CCC1Sc2ccccc2N(CC(=O)NCc2ccc3c(c2)OCO3)C1=O (stereo not drawn)	-0.91	40.1	0.3	0.6	71.8*
Cc1ccc2c(c1)OC(=O)CC2c1ccccc1 (stereo not drawn)	2.33	46.8	0.3	0.5	67.8*
CC(=O)N1C(c2ccccc2)CC(=O)OC1c1ccc2c(c1)OCO2 (stereo not drawn)	-0.64	14.0	0.3	0.9	68.8*
Cn1c(=O)c2c(nc(NCCc3ccccc3)n2Cc2ccc(F)cc2)n(C)c1=O	.	46.7	0.6	0.5	39.3
Cc1cc(Nc2nnnn2-c2ccccc2)n(-c2ccc(Cl)cc2)n1	-1.76	31.5	0.3	0.7	65.1*
CC(NC(=O)c1ccccc1NC(=O)c1ccco1)c1ccccc1 (stereo not drawn)	-0.42	69.6*	0.6	0.3	36.4
COc1ccc(NC(=S)N(CCc2nc3cc(C)c(C)cc3[nH]2)Cc2cccnc2)cc1	-1.68	44.9	0.8	0.6	23.6
CCOc1ccc(S(=O)(=O)NCCC2=CCCCC2)c2ccccc12	-2.56	-0.9	0.1	1	88.0*
CCc1ccc(C(=O)c2ccccc2C(=O)O)s1	0.77	3.5	0.9	1	6.0
Cc1cc(C(=O)NC(C)c2ccc3c(c2)OCO3)cs1 (stereo not drawn)	-0.45	59.8*	0.1	0.4	90.4*
COC(=O)c1ccccc1NC(=O)Nc1ccc2c(c1)OCO2	-0.67	18.0	0.7	0.8	30.3
Cc1c(N2C(=O)/C(=C\c3cccc4ccccc34)SC2=S)c(=O)n(-c2ccccc2)n1C	-0.39	25.0	0.3	0.8	71.1*
CCOC(=O)c1c(NC(=O)Nc2ccccc2)sc(C)c1C	-1.55	6.5	1	0.9	-2.6
Cc1ccc(C2c3c(oc4ccccc4c3=O)C(=O)N2c2nnc(C(C)C)s2)o1 (stereo not drawn)	.	13.1	1.1	0.9	-5.1
CC(C)CNC(=S)N1CCC(NC(=O)C23CC4CC(CC(C4)C2)C3)CC1	0.6	.	.	.	.
Cc1ccc(S(=O)(=O)N(C)Cc2ccc(C(=O)N/N=C/c3ccc(OC(F)F)cc3)cc2)cc1	0.13	.	.	.	.
CCCCc1[nH]nc2c1C1(C(=O)N(CC)c3ccccc31)C(C#N)=C(N)O2 (stereo not drawn)	-0.2	-10.2	1	1.1	-2.7
SMILES	Pyk2 oligo antag	CYP2C9 inh	CYP2C19 activ	CYP2C9 act	CYP2C19 inh
C=CCc1ccc(OCCOCCN(C)C)c(OC)c1	0.33	4.4	0.9	1	8.6
O=C(Nc1ccc(-c2nc3ccccc3o2)cc1)c1ccc(N2C(=O)C3C4C=CC(C4)C3C2=O)cc1 (stereo not drawn)	-0.31	7.4	1.2	0.9	-19.2
CCCc1nc(SCC(=O)N2CCc3ccccc3C2)c2ccccc2n1	-0.71	78.5*	0.4	0.2	57.1*
COCc1nc(-c2cc(OC)c(OC)c(OC)c2)no1	0	50.7*	0.5	0.5	47.7
NC(=O)C1(N2CCCCC2)CCN(C(=O)CSc2nc3ccccc3s2)CC1	-0.06	79.1*	0.2	0.2	78.1*
CC(C)(C)/C(O)=C(/C#N)c1nc2ccccc2[nH]1	0.3	63.5*	0.6	0.4	39.1
Oc1ccccc1CNCCCNCc1ccccc1O	-0.44	37.1	0.6	0.6	43.4
O=c1c2c3nc4ccccc4nc3n(/N=C/c3ccco3)c2ncn1CCC1=CCCCC1	0.46	57.9*	0.5	0.4	54.7*
O=C(CSc1nc2ccccc2s1)NCCCN1CCOCC1	-0.28	5.0	0.8	0.9	20.7
CCn1c(=N)n(CC(=O)C23CC4CC(CC(C4)C2)C3)c2ccccc21	-0.49	0.4	0.9	1	9.4
CCN(CC)CC(=O)N1c2ccccc2Sc2ccc(Cl)cc21	-0.48	.	.	.	.
O=C1c2ccccc2-c2c1cccc2C(=O)N1CCCCC1	0.12	.	.	.	.
Cc1ccc(C(=O)C2OC(=O)C(C)(C)C(=O)C2(C)C)cc1 (stereo not drawn)	0.47	-2.2	0.7	1	34.3
CS(=O)(=O)N(CCc1ccccc1)CC(=O)N1CCN(c2ccccc2F)CC1	1.44	26.7	0.8	0.7	22.1
CC(=O)C1=C(C)Nc2ncnn2C1c1ccc(Cl)cc1Cl (stereo not drawn)	-1.53	30.0	0.3	0.7	67.9*
c1cnc2c(SCc3ccc(-c4nnco4)cc3)cccc2c1	0.21	61.8*	0.1	0.4	86.2*
O=C(CN1C(=O)c2cccc3cccc(c23)C1=O)N1CCN(Cc2ccc3c(c2)OCO3)CC1	-0.01	54.8*	0.7	0.5	32.2
C=CCn1c2ccccc2c2nnc(SCC(=O)OCN3C(=O)c4ccccc4C3=O)nc21	2.42	.	.	.	.
S=C(NCc1ccco1)Nc1cccc(Cl)c1	0.2	-15.8	0.7	1.2	34.1
O=C(CSc1ccc(-c2ccc(F)cc2)nn1)N1CCCCC1	-0.06	6.8	0.8	0.9	22.4
O=C(NCCOc1cccc(Oc2ccccc2)c1)c1cc(-n2cnnc2)ccc1Cl	-0.9	55.5*	0.3	0.4	69.0*
O=C(CSc1nnc(-c2ccc(Cl)cc2)o1)N1CCN(c2ccccc2)CC1	.	-13.7	1.2	1.1	-22.1
Cc1cc(C)c(C#N)c(SCC(=O)NC(C)(C)C)n1	.	18.9	0.6	0.8	39.7
Cc1c(C(=O)Nc2ccccc2)oc2c1C(=O)CC(C)(C)C2	-0.19	28.8	1	0.7	-0.8
Nc1c(-c2ccccc2)cnn1-c1ccc(C(=O)O)cc1	0.01	-0.6	1	1	-1.6
Cc1nc(NC(=O)c2ccccc2)sc1-c1csc(NCc2ccccc2)n1	-0.66	65.6*	0.5	0.3	51.1*
